High-throughput results deposited in PubChem BioAssay by National Center for Advancing Translational Sciences (NCATS).
An excerpt weighted towards active compounds, which were near 2.8% of everything screened.
POLB inh – inhibitors of human DNA polymerase beta; P06746; Pol beta primer extension/strand displacement, fluorescence kinetic; Potency, µM (series often up to 114 µM), for inactives: top-dose activity change, negative = inhibition, usual class: inhibitors; 340,000 tested, 1.3% active; further: potency means the concentration at half of the fitted maximal effect; on the % scale 0 is the no-effect control and ±100 the full control effect
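Pol beta (10 nM) and compounds were preincubated 15 min at room temperature, then 50 nM substrate (final) started primer extension/strand displacement. Reads were taken at 0 and 10 min; concentration-response data were fitted to a four-parameter Hill equation.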
POLI inh – inhibitors of human DNA polymerase iota; 390,000 tested, 1% active; Pol iota fluorescent replication assay, 10 min; Potency, µM (titrated, usually from 115 µM), inactives show top-dose activity, negative = inhibition, usual class: inhibitors; AID 588590; Q9UNA4; further: potency means the concentration at half of the fitted maximal effect
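Fluorescent replication assay read twice, at 0 min and 10 min after adding 50 nM (final) substrate. Enzyme (10 nM) and compounds were first incubated 15 min at room temperature; enzyme-free buffer wells were negative controls.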
POLH inh – DNA polymerase eta (human) inhibition; Q9Y253; recombinant Pol eta, fluorescent DNA replication assay; Potency, µM (series often up to 114 µM), inactives show at the highest dose activity change, negative = inhibition, most hits filed as inhibitors; 390,000 tested, 1.2% active; further: potency means the concentration at half of the fitted maximal effect; on the % scale 0 is the no-effect control and ±100 the full control effect
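Pol eta at 10 nM preincubated with compounds 15 min at room temperature; reaction started with fluorescent substrate (50 nM final) and read kinetically at 0 and 10 min.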
PI5P4K alpha inh – PI5P4K alpha (human) kinase inhibition; P48426; PI5P4Kalpha enzyme, ADP-Glo luminescence, 60 min; active compounds read low; max response, %; 330,000 tested, 1.2% active; AID 652105; active means max response of -50% or lower; inconclusive means between -30% and -50%; inactive means -30% or higher; further: value at the top dose of about 77 µM; on the % scale 0 is the no-effect control and ±100 the full control effect
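Enzyme plus substrate dispensed, test compounds pinned in, then ATP (5 microM final) added. After 60 min at RT, ADP-Glo reagent 1 for 45 min and reagent 2 for 30 min preceded luminescence imaging.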
WRN helicase inh – inhibitors of human WRN helicase; WRN helicase unwinding, fluorescent forked duplex, kinetic; AID 651768; 360,000 tested, 0.46% active; Potency, µM (top dose mostly 114 µM), for the others: at the top dose activity change, negative = inhibition, hits mostly inhibitors; further: potency means the concentration at half of the fitted maximal effect; on the % scale 0 is the no-effect control and ±100 the full control effect; nearly all actives have a fitted effect of over 55% in size
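WRN at 20 nM final was preincubated with compound for 15 min at room temperature; reaction started with 100 nM forked duplex oligonucleotide carrying fluorophore and quencher plus 2 mM ATP (final). Unwinding followed kinetically by red fluorescence (ex 525/em 598 nm).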
POLK inh – blocks human DNA polymerase kappa activity | Q9UBT6 | purified Pol kappa, fluorescent DNA synthesis assay, 10 min | Potency, µM (highest dose often 107 µM), for the others: at the highest dose activity, negative = inhibition, usual class: inhibitors | 400,000 tested, 0.53% active | AID 588579; further: potency means the concentration at half of the fitted maximal effect; on the % scale 0 is the no-effect control and ±100 the full control effect
Target sequence (Q9UBT6 whole entry, looked up): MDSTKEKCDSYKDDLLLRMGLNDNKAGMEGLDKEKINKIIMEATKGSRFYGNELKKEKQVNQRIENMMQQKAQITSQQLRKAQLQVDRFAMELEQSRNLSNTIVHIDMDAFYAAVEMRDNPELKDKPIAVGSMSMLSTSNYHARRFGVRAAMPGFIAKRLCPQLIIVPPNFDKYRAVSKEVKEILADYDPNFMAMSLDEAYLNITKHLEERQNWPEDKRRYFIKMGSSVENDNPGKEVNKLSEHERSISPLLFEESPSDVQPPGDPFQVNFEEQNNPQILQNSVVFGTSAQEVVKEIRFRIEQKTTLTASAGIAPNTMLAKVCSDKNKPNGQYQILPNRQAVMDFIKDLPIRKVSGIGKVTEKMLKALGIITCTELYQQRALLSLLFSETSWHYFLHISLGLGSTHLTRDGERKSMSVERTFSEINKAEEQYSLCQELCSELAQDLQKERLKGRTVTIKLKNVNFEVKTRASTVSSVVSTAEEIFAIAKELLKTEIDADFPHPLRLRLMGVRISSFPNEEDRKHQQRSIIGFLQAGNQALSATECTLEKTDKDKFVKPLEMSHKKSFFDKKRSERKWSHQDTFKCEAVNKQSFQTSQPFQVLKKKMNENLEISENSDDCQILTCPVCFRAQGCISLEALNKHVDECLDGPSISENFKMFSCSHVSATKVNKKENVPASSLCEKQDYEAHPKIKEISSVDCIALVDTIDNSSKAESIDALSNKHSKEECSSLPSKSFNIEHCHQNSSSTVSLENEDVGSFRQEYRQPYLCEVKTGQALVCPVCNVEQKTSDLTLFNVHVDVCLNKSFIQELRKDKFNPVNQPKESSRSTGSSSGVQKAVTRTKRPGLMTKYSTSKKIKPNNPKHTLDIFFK
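50 nM final substrate added after 15 min RT preincubation of 10 nM Pol kappa with compound; fluorescence read at 0 and 10 min.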
* hit, by the source's call; ? = inconclusive; . = no result shown; ! = not confirmed by another sample; [ ] = dose if it differs, or a comment. Unless noted, the call rests on the fitted dose curve; in most records, active means well fitted curve in the direction sought with a large enough effect; inconclusive means small, poorly fitted or top-dose-only effect, or another doubt; inactive means no such curve, though single readings can be large; an effect the other way counts as inactive or inconclusive.

SMILES	POLB inh	POLI inh	POLH inh	PI5P4K alpha inh	WRN helicase inh	POLK inh
COc1cc(OC)c(NC(=O)c2ccc3c(c2)N(Cc2ccc(C)cc2)CCS3)cc1Cl	12%	49%	-25%	.	.	-10%
Cc1ccc(NC(=O)c2ccc(-n3nncc3-c3ccccc3)cc2)cc1	.	9%	.	.	.	-21%
Cc1ccc(OCc2cc(=O)n3c(-c4ccccc4)csc3n2)cc1	20µM*	56µM*	?	.	.	?
O=C(CCl)N(Cc1cc(=O)[nH]c2ccccc12)c1ccccc1	29%	?	50µM*	?	-4%	-3%
COc1ccc(-n2nnnc2SCC(N)=O)cc1	-2%	21%	8%	2	0%	-3%
Nc1c(Br)cc2c([nH]c(=O)c3ccccc32)c1Br	.	?	?	-66*	-28%	-24%
COc1ccc(NC(=O)C2CCCN(S(=O)(=O)c3ccc4c(c3)CCCN4C(C)=O)C2)cc1 (stereo not drawn)	4%	79µM*!	19%	-11	-3%	-16%
O=C(O)c1cc(Cl)c2c(c1)[C@@H]1C=CC[C@@H]1[C@H](c1ccc(S(=O)(=O)N3CCOCC3)cc1)N2	32µM*	?	28µM*	-53*	28µM*	?
CCOC(=O)c1ccc2c(c1)C1C=CCC1C(C(=O)OCC)N2 (stereo not drawn)	?	?	?	?	-11%[57.1 µM]	-23%
Brc1ccc(-c2nn3c(-c4ccccn4)nnc3s2)o1	22µM*	?	79µM*	.	?	?
O=S(=O)(CS(=O)(=O)c1ccccc1)c1ccccc1	.	42%	-12%	0	-6%	2%
O=C(Cn1cnc2c(oc3ccccc32)c1=O)NCc1ccccc1	25µM*	-1%	5%	3	-4%	3%
Cc1cc(C)c(C#N)c(OCC2CCCO2)n1 (stereo not drawn)	.	.	.	4	10%[57.1 µM]	.
Cc1cc(C)c2nccc(/C=C/c3ccc(N(C)C)cc3)c2c1	.	10%	.	.	.	-7%
CN(C)CCc1cc2c(c3c1ccc1ccccc13)OCO2	20µM*	?	-24%	6	-5%	?
COc1cccc(CCNC(=O)c2c(O)nc3c(C)cccn3c2=O)c1	23%	-2%	-16%	.	.	10%
O=C(CCl)N(c1ccccc1)c1c[nH]c2ccccc12	-15%	19%	14µM*	-3	-2%[11.6 µM]	-11%
CCSc1nnc(N2C(=O)c3ccc(C(=O)c4ccc(C(=O)O)cc4)cc3C2=O)s1	13%	-1%	4%	-85*	1%	-12%
CCOC(=O)CC1(CC)Oc2ccccc2N1S(=O)(=O)c1ccc(C)cc1 (stereo not drawn)	.	.	.	12	3%	.
O=c1cc(-c2ccc(O)cc2)oc2ccccc12	28µM*	30%	-2%	-6	-17%	0%
Cc1ccc(NC2=NCCC2)cc1Cl	9%	13%	-6%	1	5%	-3%
Cc1cccc(C)c1NC(=O)C(c1ccnc2ccccc12)n1c(=O)c(-c2ccco2)nc2ccccc21 (stereo not drawn)	.	.	.	-72*	-5%	.
Cc1ccc(/C=N/n2c(C3CCCCC3)n[nH]c2=S)cc1	11%	123%	?	-4	-1%	-14%
O=c1/c(=C\c2cccnc2)sc2nc3ccccc3n12	-1%	-9%	-11%	-1	-2%	-2%
Cc1ccc(N(CC(O)COCc2ccco2)S(=O)(=O)c2ccc(C)cc2)cc1 (stereo not drawn)	22µM*	?	50µM*	.	?	89µM*
SMILES	POLB inh	POLI inh	POLH inh	PI5P4K alpha inh	WRN helicase inh	POLK inh
CC(C)(C)NC(=O)C(c1cccc2ccccc12)n1c(=O)c(-c2ccco2)nc2ccccc21 (stereo not drawn)	.	.	.	-61*	-5%	.
O=C(COc1ccccc1/C=C1\SC(=O)NC1=O)Nc1ccc(F)cc1	?	52%	71µM*	?	-19%[57.1 µM]	-7%
O=C(Nc1cc(Cl)ccc1N1CCOCC1)C1=COCCO1	.	-10%	-16%	7	-6%	-2%
O=C(O)c1cccc(NC(=S)NC(NC(=O)c2cccc([N+](=O)[O-])c2)C(Cl)(Cl)Cl)c1 (stereo not drawn)	?	11%	56µM*	1	?	-9%
O=C(CSc1nc(O)cc(=O)n1-c1ccccc1)Nc1ccc2c3c(cccc13)CC2	35µM*	?	-29%	-1	?	-17%
CC(C)n1cc(/C=C2/NC(=O)NC2=O)c2ccccc21	29%	-19%	-13%	-18	-7%	2%
O=C(N/N=C\c1ccc(Br)o1)C1COc2ccccc2O1 (stereo not drawn)	35µM*	45µM*	45µM*	?	-15%[11.6 µM]	-74%
Cc1nn(C(=O)c2cccc([N+](=O)[O-])c2C)c(C)c1S(=O)(=O)N1CCOCC1	16%	1%	-6%	.	.	-12%[60.1 µM]
O=c1c2ccccc2nc(SCc2ccccc2)n1CC1CCCO1 (stereo not drawn)	-1%	2%	?	3	0%	-10%
CN(C)c1ccc(/C=C/c2ccnc3c([N+](=O)[O-])cccc23)cc1	.	?	.	.	.	-34%
CCCNC(=O)c1ccc(Cl)cc1Cl	20µM*	4%	-28%	3	5%	0%
CCc1ccccc1NC(=O)c1nc2nc(C)cc(C(F)F)n2n1	-2%	17%	-19%	.	.	-2%
CCOC(=O)c1cccc(NS(=O)(=O)c2c(C)nc3sc(C)cn3c2=O)c1	10%	39%	-3%	.	.	?
CCC(C)n1c(=N)c(S(=O)(=O)c2ccc(C)cc2)cc2c(=O)n3cc(C)ccc3nc21 (stereo not drawn)	12%	32%	-9%	.	.	13%
CC(C)(C)NC(=O)Cn1c(Cl)nc2ccccc21	28%	31%	-14%	-4	9%	-23%
O=C(COc1ccc(Br)cc1Br)Nc1ccc(S(=O)(=O)Nc2ncccn2)cc1	-1%	-3%	-7%	.	.	-6%[60.1 µM]
COc1cc(CN2C[C@@H](CO)O[C@@H](n3cnc4c(N5CCOCC5)ncnc43)C2)cc(OC)c1OC	.	.	.	5	-1%	.
CCc1ccc(NC(=O)CC2C(=O)N(c3cccc(C)c3)C(=O)N2Cc2cccs2)cc1 (stereo not drawn)	-1%	-10%	-19%	.	.	-1%
NS(=O)(=O)c1ccc(-c2ccc(/C=C3\SC(=S)N(C4CCS(=O)(=O)C4)C3=O)o2)cc1 (stereo not drawn)	7%	4%	-5%	-10	-9%	-7%
CCc1ccccc1N1CC(C(=O)Nc2cc(S(=O)(=O)N3CCCC3)ccc2Cl)CC1=O (stereo not drawn)	.	50µM*	16µM*	?	-34%	?
Cc1csc(NC(=O)Nc2ccc(Cl)cc2)n1	28µM*	?	?	-2	-17%	-35%
O=C(O)Cc1c[nH]c2ccccc12	.	6%	-11%	0	-9%	-8%
COc1cccc(CCc2ccccc2OCC(CN(C)C)OC(=O)CCC(=O)O)c1 (stereo not drawn)	.	?	.	.	.	-6%[19.4 µM]
